We go through eight molecules from PubChem BioAssay (NCI).

The panel holds about 79,000 compounds, 15% with a hit somewhere; the sample as a whole holds those more often. Unmarked numbers belong to inactive results. Active and inactive are the calls of the source. No stated cut-off is given here; in the data, active means growth inhibition above about 70%; inactive means the rest.

The nature of this assay: NCI Yeast Anticancer Drug Screen. Data for the CLN2oe strain (AID 163).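 Further: 0% = growth of vehicle-only control cultures.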 The note with it: S. cerevisiae CLN2oe strain, hits give high values. The method, then: Growth inhibition of yeast strains with defined genetic alterations is measured as a screen for potential anti-cancer activity. Selected strains with alterations in DNA damage repair or cell cycle control were exposed to compounds and growth inhibition was measured relative to vehicle treated controls. The strain used in this assay is CLN2oe

`N#C/C(=C\NC(=S)Nc1ccc(S(N)(=O)=O)cc1)C(=O)c1ccc2ccccc2c1`: the growth inhibition reads like this: (at 1.2 µM) -2%; (at 3.7 µM) -4%; (at 11.0 µM) -4%; (at 33.0 µM) 0%; (at 100.0 µM) -1%.

On to `COC(=O)/C(C#N)=C\NC(=S)C(N)=S`, for which the growth inhibition (at 1.2 µM) was 21%; the growth inhibition (at 3.7 µM) is 40%; the growth inhibition (at 11.0 µM) was 96% (active); the growth inhibition (at 33.0 µM) is 100% (active); the growth inhibition (at 100.0 µM) was 98% (active).

Regarding `CCC(OC(C)=O)C1CC(C(C)C)CCC1C` (stereo not given), the growth inhibition (at 1.2 µM) was -4%; the growth inhibition (at 3.7 µM) was -5%; the growth inhibition (at 11.0 µM) was 2%; the growth inhibition (at 33.0 µM) is 0%; the growth inhibition (at 100.0 µM) was 5%.

On to `COc1ccc(C(C)c2cc3c(cc2OCC(C)=O)OCO3)cc1` (stereo not given), for which the growth inhibition runs as follows: (at 1.2 µM) -4%; (at 3.7 µM) -3%; (at 11.0 µM) -2%; (at 33.0 µM) -10%; (at 100.0 µM) 76% (active).

As to `CCCCCCCCCCCNC=O`, the growth inhibition (at 1.2 µM) was -15%; the growth inhibition (at 3.7 µM) is -14%; the growth inhibition (at 11.0 µM) was -27%; the growth inhibition (at 33.0 µM) is -20%; the growth inhibition (at 100.0 µM) was 98% (active).

In the case of `CCOC(=O)C(Cc1c2ccccc2cc2ccccc12)(NC(C)=O)C(=O)OCC`, the growth inhibition is, setting by setting: (at 1.2 µM) -3%; (at 3.7 µM) -2%; (at 11.0 µM) -6%; (at 33.0 µM) 0%; (at 100.0 µM) -2%.

With `O=C(c1ccccc1)[C@H]1Nc2ccc(Cl)cc2[C@H]2OCCC[C@@H]12`, the growth inhibition (at 1.2 µM) is -14%; the growth inhibition (at 3.7 µM) is 2%; the growth inhibition (at 11.0 µM) was -10%; the growth inhibition (at 33.0 µM) was 23%; the growth inhibition (at 100.0 µM) was 85% (active).

Turning to `CCCCN(CCCC)c1ccc(N=Nc2ccc(S(=O)(=O)O)cc2)cc1`, the growth inhibition by setting is: (at 1.2 µM) 12%; (at 3.7 µM) -15%; (at 11.0 µM) -8%; (at 33.0 µM) 97% (active); (at 100.0 µM) 96% (active).
